Source: PubChem (Corson Lab, School of Medicine, Indiana University)
FECH block – blocks human mitochondrial ferrochelatase activity; purified FECH, Ni-mesoporphyrin absorbance 550 nm; P22830; calls only at 10 µM (by protocol); actives 3.3% (n = 20,000); AID 1671448;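 active = enzyme reaction rate more than 3 SD below the solvent-only control wells on the same plate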;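 also: lower slope than DMSO wells means FECH inhibition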
Target sequence (P22830 whole entry, looked up): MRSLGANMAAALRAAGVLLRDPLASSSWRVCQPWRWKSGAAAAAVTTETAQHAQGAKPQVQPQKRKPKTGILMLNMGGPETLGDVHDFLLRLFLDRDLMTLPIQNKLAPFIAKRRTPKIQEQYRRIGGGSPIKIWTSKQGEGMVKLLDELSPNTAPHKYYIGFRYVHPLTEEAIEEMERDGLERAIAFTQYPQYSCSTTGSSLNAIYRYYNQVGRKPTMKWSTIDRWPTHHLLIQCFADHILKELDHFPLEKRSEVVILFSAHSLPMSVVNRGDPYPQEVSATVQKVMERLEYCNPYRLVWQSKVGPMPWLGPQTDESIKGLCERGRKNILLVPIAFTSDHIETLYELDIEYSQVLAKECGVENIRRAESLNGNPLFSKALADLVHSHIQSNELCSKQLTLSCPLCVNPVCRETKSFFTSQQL
Numbers without * were called inactive; i = inactive; + = active, no number. The sample as a whole holds a higher share of hits than the screen did.

SMILES	FECH block
Cc1ccc(C(=O)N(Cc2nc3nc(C)cc(C)n3n2)c2cccc(C)c2)cc1	+
CCc1ccccc1NCc1cc(=O)n2[nH]c(NCc3ccc(OC)cc3)nc2n1	i
COc1ccc2c(c1)CC(C(=O)Nc1ccc(S(N)(=O)=O)cc1)CO2 (stereo unspecified)	i
Cc1cccc(C)c1NCc1cc(=O)n2[nH]c(NCc3ccc(F)cc3)nc2n1	i
Cc1ccc(C(=O)Nc2nc3n(n2)C(c2c(F)cccc2Cl)C=C(c2ccc(C)cc2)N3)cc1 (stereo unspecified)	i
Cc1ccc2cc(-c3noc(CCC(=O)N4CCCC(C)C4)n3)c(=O)[nH]c2c1 (stereo unspecified)	i
CCc1c(C)nc2ncnn2c1Sc1ccc(NC(=O)Nc2cc(OC)c(OC)c(OC)c2)cc1	+
Cc1cc(C)cc(OCC(=O)Nc2ccccc2SCc2cc(=O)n3c(ncn3C(C)C)n2)c1	i
CCc1ccc2c(c1)-c1ccccc1S(=O)(=O)N2CC(=O)NCCSC1CCCCC1	i
Cc1ccc2cc(-c3noc(CCC(=O)NC4CCCC4)n3)c(=O)[nH]c2c1	i
CC(c1n[nH]c(Cc2ccccc2)n1)n1cnc2ccccc2c1=O (stereo unspecified)	i
Cc1ccc(C(=O)Nc2ccc(Nc3nc(C)cc(N(C)C)n3)cc2)cc1	i
CCOc1ccccc1NCc1cc(=O)n2[nH]c(NCc3ccc(F)cc3)nc2n1	i
COc1ccc(-c2[nH]ncc2CN2CCN(C)C(C(=O)O)C2)cc1OC (stereo unspecified)	i
Cc1ccc(OCC(=O)Nc2ccc(C)c(OCc3cc(=O)n4cccc(C)c4n3)c2)cc1C	+
Cc1cc(NC(=O)N2CCC(n3cnc4cccnc43)CC2)ccc1Br	i
Cn1nc(C(=O)NCc2ccccc2)c2c1CCN(C(=O)C1CCC1)C2	+
CCCc1c(C)nc2ncnn2c1Sc1ccc(NC(=O)c2ccccc2OCC)cc1	+
CCc1ccc(NCc2cc(=O)n3[nH]c(NCc4ccc(Cl)cc4)nc3n2)cc1	i
CC(CNc1nc(-c2ccncc2)nc2c1CNC2)Oc1cccnc1 (stereo unspecified)	i
CCOc1ccc(-c2nc(CSc3nc(C(F)(F)F)cc(=O)[nH]3)c(C)o2)cc1OC	i
CSc1nc(Nc2cccc(Br)c2)c(C#N)c(-c2ccc(Cl)cc2)n1	i
CC(C)NC(=O)c1nc[nH]c1C(=O)NC1CCCc2ccccc21 (stereo unspecified)	i
c1cncc(CNc2cc(-c3cnc4ccccc4c3)c3cc[nH]c3n2)c1	i
COc1cccc2c1OCCCN(Cc1cn[nH]c1C(=O)O)C2	i
SMILES	FECH block
Cc1cc(C)n2nc(CN(C(=O)c3ccccc3)c3cccc(Cl)c3)nc2n1	+
COc1cc(OC)c(NC(=O)CN2CCCN(Cc3cc(C)ccc3C)S2(=O)=O)cc1Cl	+
COc1cccc(NCc2cc(=O)n3[nH]c(NCc4ccccc4Cl)nc3n2)c1	+
CCCc1cc(=O)n2[nH]c(CNc3cccc(C)c3C)nc2n1	+
CC(=O)Nc1ccc(NC(=O)CCc2nc(-c3cc4ccc(C)cc4[nH]c3=O)no2)cc1	i
CCCn1cnc(NC(=O)c2cccc(CN3CCCC(O)C3)c2)n1 (stereo unspecified)	i
CCCc1cc(=O)n2[nH]c(CNc3cc(Cl)ccc3OC)nc2n1	i
COc1ccc(NC(=O)Cn2c(C(=O)OC(C)C)cc3ccsc32)cc1	i
COc1ccccc1-n1cc(CN2CCC3(CC2)NCCNC3=O)cn1	i
COc1cccc(CNC(=O)CSCc2nc(-c3ccccc3)no2)c1	i
CCc1cc(Sc2ccc(NC(=O)c3cc(OC)cc(OC)c3)cc2)n2ncnc2n1	i
CC(C)C1CN(C(=O)c2nn(C)c(=O)c3ccccc23)CCCN1CC1CC1 (stereo unspecified)	i
Cc1ccn2c(=O)cc(COc3cccc(NC(=O)c4cccs4)c3)nc2c1	i
CCCc1c(C)nc2ncnn2c1Sc1ccc(NC(=O)c2cccc(OC)c2)cc1	i
Cc1ccc(S(=O)(=O)N2CCC(n3c(C(F)(F)F)nc4cccnc43)CC2)c(C)c1	i
CCOC(=O)N[C@H]1C[C@@H](C(=O)NC[C@H]2CCc3ccccc3O2)N(C)C1	i
NS(=O)(=O)c1ccc(NS(=O)(=O)c2ccc3c(c2)NC(=O)CC(=O)N3)cc1	i
COc1ccc(-c2ncc3c(=O)n(Cc4nc(-c5ccccc5OC)oc4C)c(=O)n(C)c3n2)cc1	i
Cc1ccc(-n2c(CN3CCN(S(=O)(=O)c4cccs4)CC3)nc3cccnc32)cc1	+
CCCN(CCO)C(=O)CCn1c(C)cc(C)nc1=O	i
CCc1oc2ccccc2c1-c1nccn1CCN(C)C	i
COc1ccccc1CNC(=O)c1[nH]cnc1C(=O)NC1CCCc2ccccc21 (stereo unspecified)	+
O=C(c1cccc(O)c1)N1CCC(Cc2n[nH]c(=O)n2-c2ccccc2)CC1	i
Cc1cc(C)n(CC2(CNC(=O)c3cc(CC(C)C)nn3C)CC2)n1	i
Cc1ccccc1S(=O)(=O)NCc1nc2cccnc2n1CC(C)C	i
SMILES	FECH block
Cc1cccc(C(=O)Nc2nc3n(n2)C(c2ccccc2Cl)C=C(c2ccccc2)N3)c1 (stereo unspecified)	i
CCN(CC1CCCO1)C(=O)c1cc(C)nc2c(C)cccc12 (stereo unspecified)	i
CCCC(=O)N(Cc1nc2nc(C)cc(C)n2n1)c1ccc(F)cc1	i
NS(=O)(=O)c1ccc(CCNC(=O)CCn2cnc3c([nH]c4ccccc43)c2=O)cc1	+
COc1cc(OC)c(NC(=O)CN2CCCN(Cc3ccccc3)S2(=O)=O)cc1Cl	+
CCc1c(C)nc2ncnn2c1Sc1ccc(NC(=O)C2CC2)cc1	i
Cc1ccc(OCC(=O)Nc2cccc(OCc3cc(=O)n4ccc(C)cc4n3)c2)cc1	i
COc1ccc(N2CCN(C(=O)Cn3c(=O)c4cnc(-c5ccccc5)nc4n(C)c3=O)CC2)cc1	i
Cc1nn(-c2ccc(-c3noc(C4CCC4)n3)cc2)cc1C(=O)Nc1ccc(S(N)(=O)=O)cc1	i
CCc1ccc(NC(=O)Nc2ccc(Sc3cc(CC)nc4nc(C)nn34)cc2)cc1	i
CC(C)C1=NOC(c2nc(C3CC3)nn2-c2ccc3c(c2)OCCO3)C1 (stereo unspecified)	i
CSc1cccc(NC(=O)CN2CCN(Cc3ccccc3)S2(=O)=O)c1	i
Cc1ccc(S(=O)(=O)N(Cc2nc3nc(C)cc(C)n3n2)c2ccccc2)cc1	i
Cc1cccc(CN2CCCN(CC(=O)Nc3ccc(F)cc3)S2(=O)=O)c1	+
CCCC(C)CN1CCC(n2cc(CN(C)C)nn2)CC1 (stereo unspecified)	+
Cc1nc(CC(=O)Nc2ccc(S(N)(=O)=O)cc2)cs1	i
CCCCc1n[nH]c(=O)n1-c1cccc(C)c1	i
Cc1cc(=O)oc2cc(CN3CCC(N)(C(=O)O)C3)ccc12 (stereo unspecified)	i
CCOc1ccc(S(=O)(=O)NCc2nc3cccnc3n2CCOC)cc1	i
COc1ccccc1CNC(=O)c1nc[nH]c1C(=O)N1CCc2ccccc2C1	i
C=CCn1cc(CN(C)C(C)CC(=O)NC)c(C)n1 (stereo unspecified)	i
Cc1ccc(C2=CC(c3ccccc3Cl)n3nc(NC(=O)c4cccc(C)c4)nc3N2)cc1 (stereo unspecified)	i
C=CCN(CC=C)C(=O)CN1CCCC1c1cc(C)no1 (stereo unspecified)	i
CCOC(=O)CCc1c(C)nc2nc(CNc3ccc(Cl)cc3)[nH]n2c1=O	+
CN1CCN(c2nc(Nc3cccc(F)c3)c3cnn(-c4ccccc4)c3n2)CC1	i
Cc1ccccc1CNC(=O)CCn1cnc2onc(-c3cc(F)cc(F)c3)c2c1=O	i
